In all, about 52,000 compounds went through this assay and about 4,300 (8.3%) were called active. Shown is part of a subset that was picked to be rich in actives. Values without a mark were called inactive. Cut-off read from the data, not from the text of the source: active = survival mostly below about 52% (no sharp cut-off); inactive = mostly above about 56%.
tested on: DeltatarO mutant; test: S. aureus survival, RN4220 and DeltatarO strains – OD600, teichoic acid synthesis inhibitors, primary screen (AID 463173); conditions: S. aureus RN4220 wild type/DeltatarO growth, OD600, 18 h, hits give low values, screened at 18.75 µg/mL (by protocol)

Structure (SMILES) | survival
Cc1cccc(N2CCN(c3ncnc4c3nc3n4CCCCC3)CC2)c1C | 95%
CCOc1ccc(CNC(=O)Cc2ccc(NC(=O)N3CCSc4ncccc43)cc2)cc1 | 96%
COc1cccc(OCc2nc3ccccc3n2CCOc2ccc(C)cc2)c1 | 36% (active)
CCCCNC(=O)CSc1c2c(nc3ccc(Cl)cc13)CCCC2 | 38% (active)
CC(C(=O)Nc1ccccc1C(F)(F)F)n1nnc2sc3c(c2c1=O)CCCC3 (centres undefined) | 81%
CC(=O)Nc1ccc(NS(=O)(=O)c2c(C(=O)N3CCC(C)CC3)c(C)n(C)c2C)cc1 | 20% (active)
Cc1ccccc1-c1nc(CNC(=O)NC2CCCCC2)c(C)o1 | 67%
O=C(Nc1ccc(F)cc1)N1CCCC(c2nc3c(nnn3Cc3ccccc3Cl)c(=O)[nH]2)C1 (centres undefined) | 88%
COC(=O)Nc1c(-c2ccccc2)nc2ccc(C)cn12 | 74%
COc1cc(/C=C/c2nc(C#N)c(N3CCCCC3)o2)cc(OC)c1OC | 89%
CCOc1ccc(-n2c(=O)c3c(C)c(C)sc3n(CC(=O)C(C)(C)C)c2=O)cc1 | 121%
Cc1ccc(N(CC(=O)N2CCN(c3cccc(C)c3C)CC2)S(=O)(=O)c2c(C)nn(C)c2C)cc1 | 75%
CN1C(=O)Cc2cc(S(=O)(=O)CCC(=O)N3CCN(c4ccc(Cl)cc4)CC3)ccc21 | 86%
Cc1cc(C)nc(N(C#N)Cc2ccccc2)n1 | 100%
Cc1ccc(Cl)cc1NC(=O)C1CCC(CNS(=O)(=O)c2cccc3nsnc23)CC1 (centres undefined) | 100%
CCOc1ccc(NC(=O)c2c(C)oc3nc(C)nc(N4CCOCC4)c23)cc1 | 93%
Cc1ccc2cccc(NC(=O)COc3cc(C)c(Cl)c(C)c3)c2n1 | 75%
COc1ccc(C(C)=O)cc1CSc1nc(NCc2ccc(Cl)cc2)c2ccccc2n1 | 8% (active)
Clc1ccc2c(c1)NC(c1ccncc1)=NC(c1cccs1)=N2 | 76%
Cc1ccc2c(CNCc3cccc(Cl)c3)c(C(=O)O)n(Cc3ccc(F)cc3Cl)c2c1 | 70%
COc1ccc(N2CCN(C(=O)c3cccn3-c3nnc(N4CCCC4)s3)CC2)cc1 | 101%
CCc1ccc(-c2nc3cc(NC(=O)c4cc5ccccc5cc4OC)ccc3o2)cc1 | 11% (active)

Structure (SMILES) | survival
Cc1cc(F)ccc1NC(=O)c1csc2c1CCC(C)C2 (centres undefined) | 89%
CC(=O)Nc1ccc(N(C(=O)Cn2nnc3ccccc32)C(C(=O)NCc2ccccc2)c2ccc(C)cc2)cc1 (centres undefined) | 38% (active)
CC(C)Oc1ccc(C(=O)N2CCC(c3nc4ccccc4s3)CC2)cc1 | 49%
CC(C)C(=O)NS(=O)(=O)c1ccc(NC(=O)c2ccco2)cc1 | 90%
CCOC(=O)c1c(C)oc2nc(C)nc(NCC3CCN(Cc4ccccc4C)CC3)c12 | 86%
O=C(NCc1ccc(Cl)cc1)C1CCCN(c2nc3ccccc3n3cccc23)C1 (centres undefined) | 82%
COc1ccc(NC(=O)c2ccc(NC(=O)CCS(=O)(=O)c3cccs3)cc2)cc1OC | 50%
COc1cc(Cl)c(S(=O)(=O)N2CCN(c3c(C)cccc3C)CC2)cc1Cl | 69%
Cc1ccc(C)c(N2CCN(c3nc4ccc(Cl)cc4n4cnnc34)CC2)c1 | 89%
COc1ccc(CNC(=O)C(=O)Nc2cccc(C)c2C)cc1 | 61%
CCCCCCNc1nc(Oc2ccccc2)nc(Oc2ccccc2)n1 | 62%
O=C(O)CSc1c2c(nc3cc(C(=O)Nc4ccc(F)c(Cl)c4)ccc13)CCC2 | 88%
O=C(O)CCC(=O)N1CCN(Cc2ccc3c(c2)OCO3)CC1 | 75%
Cc1c(C(=O)OCc2ccccc2)[nH]c2c1C(=O)CC(c1ccc(C(C)(C)C)cc1)C2 (centres undefined) | 91%
Cc1oc(-c2ccc(Cl)cc2)nc1CN1CCCC(C(=O)NCc2ccccc2)C1 (centres undefined) | 93%
Cc1ccc(-c2ccc(=O)n(CC(=O)Nc3ccc(C)cc3Cl)n2)cc1 | 50%
CCOC(=O)Cn1c(=O)oc2cc(S(=O)(=O)N3CCN(c4ccc(F)cc4)CC3)ccc21 | 117%
Cc1ccc(NC(=O)Cn2nnc(-c3nc(-c4ccncc4)no3)c2N)c(C)c1 | 92%
COc1cccc(C2C=C(c3ccc(C)cc3)Nc3c(C(=O)Nc4ccc(F)cc4)cnn32)c1OC (centres undefined) | 0% (active)
CCCCN(C(=O)c1cccc(S(=O)(=O)N2CCCCC2)c1)C1CCS(=O)(=O)C1 (centres undefined) | 117%
COc1cc2nc(NCC(C)c3ccccc3)n3nc(-c4ccccc4)nc3c2cc1OC (centres undefined) | 61%
Cc1ccc(C)c(NC(=O)Cn2c(SCC(=O)NCc3ccccc3)nc3ccccc32)c1 | 101%

Structure (SMILES) | survival
CC(NC(=O)c1ccc2c(c1)N(Cc1ccc(Cl)cc1)C(=O)CS2)c1ccccc1 (centres undefined) | 48% (active)
COc1ccc(C2CC(=O)c3c([nH]c(C(=O)OC4CCCCCC4)c3C)C2)cc1 (centres undefined) | 79%
CCOC(=O)c1c(C)n(-c2ccccc2)c2ccc(OC(=O)c3cccc(Cl)c3)cc12 | 79%
COc1ccccc1CNC(=O)CSc1nc2nc(C)c(Cc3ccccc3Cl)c(C)n2n1 | 46% (active)
O=C(CSc1nnc(-c2ccccc2)c(-c2ccccc2)n1)NC1CCCC1 | 77%
CN1CCN(c2ncc3c(n2)CCN(Cc2cc(Br)cs2)C3)CC1 | 109%
Cc1ccc(Cl)cc1-n1nnc(-c2nc(-c3ccc4c(c3)OCO4)no2)c1C | 122%
COC(=O)c1ccc(NS(=O)(=O)c2ccc3[nH]c4c(c3c2)CCCC4)cc1 | 6% (active)
CCN(CC)S(=O)(=O)c1nnc(NC(=O)c2ccc(Br)cc2)s1 | 44% (active)
CCOC(=O)c1cnc(-c2ccccc2)nc1Nc1ccc(C)cc1 | 90%
Cc1cc(C)c(NC(=O)Cn2c(=O)c3cccn3c3ccccc32)c(C)c1 | 51%
COc1cccc(C(=O)Nc2ccccc2-c2nc(-c3ccc(C)cc3)no2)c1 | 48% (active)
COc1cc(C(=O)NCc2ccc3c(c2)CCN3C(=O)c2ccncc2)cc(OC)c1OC | 101%
CCS(=O)(=O)Nc1ccc(-c2cn3ccsc3n2)cc1 | 17% (active)
COc1ccc(S(=O)(=O)N(C)C2CCCCC2)cc1 | 85%
C#CCn1cc(/C=C(/C#N)C(=O)Nc2ccccc2)c2ccccc21 | 54%
Cc1cc(-c2nc3ncccc3o2)ccc1NC(=O)COc1ccc(C(C)(C)C)cc1 | 32% (active)
COc1cc(NC(=O)N2CCC(CN3CCCC3)CC2)cc(OC)c1OC | 79%
O=C(CCc1nc(-c2ccccc2F)no1)Nc1cccc(C(F)(F)F)c1 | 81%
O=C(CCn1c(=O)c2cccn2c2cccnc21)N1CCN(c2ccc(Cl)cc2)CC1 | 53%

From PubChem BioAssay AID463173 (ICCB-Longwood Screening Facility, Harvard Medical School, 2010)
